# PubChem BioAssay AID1671190 (National Center for Advancing Translational Sciences (NCATS), 2021)
# Screen size: about 580,000 compounds; about 6,100 (1.1%) were called active. Not shown: some 15% with an inconclusive outcome. The sample holds actives, similar compounds and a random draw of the others, so the mix is not that of the screen. A number with no mark means an inactive call. The call rests on the fitted dose curve; in most records, active means well fitted inhibition curve with a large enough effect; inconclusive means small, poorly fitted or top-dose-only effect, or another doubt; inactive means no such curve, though single readings can be large or run the other way.
# Biological target: Polyunsaturated fatty acid lipoxygenase ALOX12 (Homo sapiens) (UniProt P18054)
# Sequence (P18054 whole entry, looked up): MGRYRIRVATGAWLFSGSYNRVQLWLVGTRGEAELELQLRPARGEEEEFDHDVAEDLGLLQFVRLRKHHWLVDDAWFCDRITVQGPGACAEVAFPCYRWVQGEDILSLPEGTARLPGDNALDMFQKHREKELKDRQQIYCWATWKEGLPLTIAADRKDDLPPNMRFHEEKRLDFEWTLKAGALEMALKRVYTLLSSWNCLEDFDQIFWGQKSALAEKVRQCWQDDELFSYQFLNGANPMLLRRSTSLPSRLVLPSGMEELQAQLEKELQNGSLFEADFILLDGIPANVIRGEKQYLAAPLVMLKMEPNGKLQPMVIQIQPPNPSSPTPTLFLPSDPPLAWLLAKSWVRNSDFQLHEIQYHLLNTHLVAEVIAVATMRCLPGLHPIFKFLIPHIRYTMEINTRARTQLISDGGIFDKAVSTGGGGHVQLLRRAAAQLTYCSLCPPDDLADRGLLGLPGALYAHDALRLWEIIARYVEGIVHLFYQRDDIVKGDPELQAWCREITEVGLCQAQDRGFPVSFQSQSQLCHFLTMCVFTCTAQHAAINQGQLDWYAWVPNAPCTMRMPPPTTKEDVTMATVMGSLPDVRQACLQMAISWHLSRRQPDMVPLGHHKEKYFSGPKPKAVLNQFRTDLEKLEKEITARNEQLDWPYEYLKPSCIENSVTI
# Assay: Primary qHTS assay for inhibitors of human arachidonate 12S-lipoxygenase (ALOX12): Round 2
# Conditions: purified 12hLO, xylenol orange hydroperoxide absorbance; series mostly up to 108 µM; activity change, negative = inhibition: at the top concentration
# From the text: Assay Provider: Theodore R. Holman Ph.D. University of California, Santa Cruz, California Human lipoxygenase 12hLO is a member of the closely related lipoxygenase family of enzymes which catalyze the site-specific oxidation of arachidonic acid to various hormone precursor molecules and as such is a candidate for drug development in a variety of disease areas, such as cancer and inflammation. Inhibition of 12hLO activity was screened by utilizing arachidonic acid as a substrate. The extent of hydroperoxide product formation was measured by a secondary chromogenic reaction in which xylenol orange (XO, Sigma-Aldrich, cat. number 39,818-7) reacts with the ferric ions produced from the reaction between the hydroperoxide and ferrous ions. The Fe (III)-XO complex is characterized with red-shifted absorbance at 560 nm. A purified preparation of human 12hLO was supplied by Dr. Holman laboratory, University of California, Santa Cruz.
# PROTOCOL TABLE SEQUENCE No. (e.g., 1, 2, 3, etc.); […] (e.g., Cells, Incubation, Reagent, etc.); VALUE; DESCRIPTION 1; Enzyme; 3 uL; 150 nM 12hLO enzyme solution dispensed in 1536-well Greiner black, clear bottom plates. 2; Compound; 23 nL; compounds and controls were added. 3; Incubate; 15 min; room temperature. 4; Substrate; 1 uL; 40 uM arachidonic acid (final concentration). 5; Incubate; 30 min; room temperature. 6; Reagent; 4 uL; Fe-XO solution was added to each well. 7; Incubation; 30 min; room temperature 8; Detector; absorbance; Read 1 at 405 nm absorbance using ViewLux (Perkin-Elmer) CCD imager. 9; Detector; absorbance; Read 2 at 573 nm absorbance using ViewLux (Perkin-Elmer) CCD imager. NOTES (numbers refer to sequence above) 1; 150 nM 12hLO (final concentration) in buffer solution (25 mM Hepes, 0.01% Triton X-100, pH 7.0) was dispensed in columns 1, 2, 5-48. Column 1 is neutral (100% activity). Buffer only was dispensed in columns 3 and 4 as no enzyme negative controls. The plates were covered with metal lids with gas-exchange holes. 2; Compounds were pin transferred via a Kalypsys Pin Tool (Wako USA) in column 5-48. Control compound was transferred in column 2, titration of nordihydroguaiaretic acid (NDGA, Sigma-Aldrich, N5023) with top concentration of 20 mM in DMSO then 1:3 dilution in duplicate. Dilution factor of 23 nL into 4 uL final assay volume. 3; Covered assay plates were incubated for 15 min at room temperature. 4; Substrate was added to start the reaction; 40 uM arachidonic acid (Sigma-Aldrich, St. Louis, MO) was dispensed throughout the plate. 6; Chromogenic detection reagent solution (divalent iron/xylenol orange, Fe-XO) was added to each well: 200 uM xylenol orange, 300 uM ferrous ammonium sulfate prepared freshly in 50 mM sulfuric acid. 8, 9; Two absorbance readouts were obtained at 405 nm and at 573 nm using a ViewLux high-throughput CCD plate imager (Perkin-Elmer). The 573 to 405 (Read 2 / Read 1) absorbance ratio was used to compute reaction progress.
# On the % scale 0 is the no-effect control and ±100 the full control effect; potency means the concentration at half of the fitted maximal effect.
SMILES,"activity change, negative = inhibition",Potency
Cc1cc2oc(=O)cc(COC(=O)c3cc(S(=O)(=O)N(C)C)ccc3NCCO)c2cc1C,-22%,–
CCC1(CC)Cc2ccccc2-c2nc(CCl)[nH]c(=O)c21,–,7.08 µM (active)
CCN(CC(=O)NC(=O)NCC(C)C)C1CC1,19.4%,–
Cc1nn2c(c1-c1ccccc1-c1ccccc1)N(C(=O)CN1CCOCC1)CCC2,-29.2% [at 176 µM],–
O=[N+]([O-])/C=C/c1ccc(-c2ccccc2)o1,–,22.4 µM (active)
NCCCNC(=S)NCCCN(Cc1ccc(Cl)cc1)c1ccc(Br)cn1,–,39.8 µM (active)
CNC(=O)c1cccc(NC(=O)c2cc(C3CC3)nc3ccccc23)c1,–,39.8 µM (active)
CC1(OC(=O)C2CCCC2)C(=O)C=C2C=C(c3ccc(C#N)cc3)OC=C2C1=O (centres undefined),–,10 µM (active)
C=CCSc1nc2c(c(=O)[nH]c(=O)n2C)n1Cc1cccc(C)c1,-77.9%,–
COc1cccc(CN2CCC(C(=O)NC(c3ccc4c(c3)OCO4)c3ccccn3)CC2)c1 (centres undefined),-2.37%,–
CCN1C(=O)N/C(=C/c2cn(CC(=O)Nc3ccc(F)cc3)c3ccccc23)C1=O,-78.9%,–
CC(C)c1ccc(S(=O)(=O)N2CCN(C(=O)c3ccc(N4CCCC4)c([N+](=O)[O-])c3)CC2)cc1,1.24%,–
Cc1nn(-c2ccccc2)c2[nH]c(C(F)(F)F)cc(=O)c12,0% [at 57.4 µM],–
COCCN1C(=O)[C@@H]2C[C@@H](CN2C(=O)Nc2ccccc2)Oc2ccccc21,-7.35% [at 176 µM],–
CC(C)(C)CC(C)(C)NCc1ccco1,-13.7%,–
N#Cc1cccc(CN2CCC(c3ccnn3CCO)CC2)c1,2.21%,–
CSc1ccccc1NC(=O)Cc1ccc(Br)cc1,-6.84%,–
Cc1cccc(OCC(O)CNC23CC4CC(CC(C4)C2)C3)c1 (centres undefined),12%,–
CCN(c1ccc(NC(=O)c2cnc3ccccc3n2)cc1)C(C)C,-1.28%,–
COc1ccc(-c2ccnc(N[C@H]3CO[C@H]4[C@@H]3OC[C@H]4OC(=O)Nc3cccc4ccccc34)n2)cc1,12.3%,–
O=C(Cc1cccc(F)c1)NC1CCC(c2ccccc2)CC1 (centres undefined),21.6%,–
O=C(O)c1cc(-c2ccc3ccccc3n2)nc2ccc3ccccc3c12,2.92%,–
COc1ccc(NC(C)=O)cc1NC(=O)c1nc(-c2ccccc2)oc1C,-6.87%,–
O=C1COc2ccc(C(=O)COC(=O)c3nn(Cc4ccccc4)c(=O)c4ccccc34)cc2N1,-18.9%,–
COC(=O)C1=C(C)N(Cc2ccc(F)cc2)C(=S)NC1c1cccc(Cl)c1 (centres undefined),–,39.8 µM (active)
O=C(CN(Cc1ccccc1)C(=O)c1ccc2c(c1)OCCO2)NCc1ccc2c(c1)OCO2,-24.4%,–
C=CCc1ccc(OCC(O)CN2CCN(Cc3ccccc3)CC2)c(OC)c1 (centres undefined),-23.6%,–
CCNC(=O)CN(c1ccc(C)cc1)S(=O)(=O)c1ccc(SC)cc1,-25.5%,–
S=c1[nH]nc(-c2cc(-c3ccsc3)n[nH]2)n1-c1ccccc1,–,15.8 µM (active)
